From the supplement of paper PMC10646978
± gives the standard deviation.

Experiments:
Conditions in all cases: modulator concentration 10 µM
[1] = tested on: RAW-Dual (murine macrophage reporter line); experiment: NF-kB reporter (SEAP) activity fold change vs agonist alone; higher = enhanced NF-kB activity
How it was run: (§1)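 RAW-Dual murine macrophage reporter cells were plated at 50 000 per well in 384-well plates, pin-transferred compound to 10 μM final, and pre-incubated for 1 hour at 37 °C before a PRR agonist was added and the cells incubated overnight. NF-κB activity was read from supernatant SEAP with QUANTI-Blue at 620 nm absorbance, and IRF activity from Lucia luciferase with QUANTI-Luc by luminescence. Each signal was expressed as fold change by dividing by the mean agonist-only control on the same plate. Two replicate plates were averaged, with errors obtained by propagation.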

[2] = tested on: RAW-Dual (murine macrophage reporter line); experiment: IRF reporter (Lucia luciferase) activity fold change vs agonist alone; higher = enhanced IRF activity
How it was run: as §1

[3] = tested on: RAW-Dual (murine macrophage reporter line); experiment: viability score (confluency relative to resting cells, overnight) (fraction); higher = more viable, active = viable (0.7 or more)
How it was run: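 RAW-Dual macrophages in 384-well plates were exposed overnight to compound at 10 μM final. Confluency was imaged with IncuCyte, and two confluency masks were generated with IncuCyte software over all imaged wells. The viability score is confluency expressed relative to resting cells. Compounds were called viable if both masks exceeded 70% of resting cells.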

[4] = agonist: CpG ODN 1826 0.5 ug/mL

Structure (SMILES) | NF-kB reporter [1, 4] | NF-kB reporter ([1]; agonist: LPS 0.1 ug/mL) | NF-kB reporter ([1]; agonist: MPLA […]) | IRF reporter ([2]; agonist: 3'3'-cGAMP 10 ug/mL) | IRF reporter ([2]; agonist: LPS 0.1 ug/mL) | IRF reporter ([2]; agonist: MPLA […]) | viability score [3]
O=S1(=O)N=C(NN=Cc2ccccc2O)c2ccccc21 | 1 ± 0.081 | 0.95 ± 0.14 | 1.1 ± 0.12 | 1 ± 0.049 | 1.25 ± 0.16 | 1.46 ± 0.25 | 1.03 (active)
O=[N+]([O-])c1ccc(CN2c3ccccc3C3=C(CCCC3)C23CCCCC3)cc1 | 0.959 ± 0.074 | 1.04 ± 0.08 | 0.936 ± 0.1 | 0.951 ± 0.057 | 1.33 ± 0.16 | 1.6 ± 0.27 | 1.03 (active)
Br.Cc1ccc(-c2csc(N3N=C(c4ccc(F)cc4)CC3c3ccc(C(C)C)cc3)n2)cc1C (configuration not stated) | 0.948 ± 0.083 | 1.01 ± 0.072 | 0.903 ± 0.088 | 0.824 ± 0.027 | 1.35 ± 0.14 | 1.13 ± 0.099 | 1 (active)
Cc1ccc(-n2ncc3c(=O)n(CC=Cc4ccccc4)cnc32)cc1C | 0.969 ± 0.086 | 1.1 ± 0.089 | 0.96 ± 0.091 | 1.03 ± 0.061 | 1.19 ± 0.12 | 1.06 ± 0.34 | 0.984 (active)
O=C(C=Cc1ccccc1)NC(NC(=S)Nc1cccc(O)c1)C(Cl)(Cl)Cl (configuration not stated) | 0.835 ± 0.074 | 0.803 ± 0.1 | 0.972 ± 0.099 | 0.737 ± 0.024 | 1.25 ± 0.23 | 1.3 ± 0.28 | 1.03 (active)
Cc1cc2nc3sc(=Cc4ccc(F)cc4)c(=O)n3c2cc1C | 0.99 ± 0.12 | 0.932 ± 0.12 | 1.04 ± 0.097 | 0.817 ± 0.03 | 1.07 ± 0.12 | 1.07 ± 0.13 | 1.03 (active)
CN(C)CCC=C1c2ccccc2Sc2ccc(Cl)cc21.Cl | 0.333 ± 0.095 | 0.862 ± 0.052 | 1.12 ± 0.13 | 0.412 ± 0.046 | 1.39 ± 0.18 | 1.69 ± 0.16 | 0.547 (inactive)
O=C(CCCN1CCC(O)(c2ccc(Cl)cc2)CC1)c1ccc(F)cc1 | 0.827 ± 0.13 | 0.893 ± 0.074 | 1.12 ± 0.098 | 1.05 ± 0.071 | 1.36 ± 0.092 | 1.38 ± 0.13 | 1.01 (active)
CN1C[C@@H]2c3ccccc3Oc3ccc(Cl)cc3[C@H]2C1.O=C(O)/C=C\C(=O)O | 0.164 ± 0.03 | 0.821 ± 0.14 | 0.908 ± 0.14 | 0.475 ± 0.044 | 0.914 ± 0.088 | 1.07 ± 0.13 | 0.252 (inactive)
CCOC(=O)C1CCCN(S(=O)(=O)Cc2ccccc2)C1 (configuration not stated) | 0.766 ± 0.067 | 0.879 ± 0.043 | 1.02 ± 0.089 | 0.814 ± 0.04 | 1.42 ± 0.096 | 1.53 ± 0.14 | 1.01 (active)
CC(C)NC(=N)NC(=N)Nc1ccc(Cl)cc1 [Prestw-999] | 0.806 ± 0.053 | 1.33 ± 0.1 | 1.27 ± 0.087 | 0.994 ± 0.059 | 1.18 ± 0.12 | 0.954 ± 0.3 | 0.994 (active)
CCCCCCC1OCC2(CO)C(C)C=C(C)C1C2C (configuration not stated) | 0.532 ± 0.075 | 0.697 ± 0.082 | 0.716 ± 0.067 | 1.31 ± 0.075 | 1.05 ± 0.17 | 1.21 ± 0.24 | 0.898 (active)
CC1=C(C(=O)N2CCOCC2)C(c2cccs2)NC(=O)N1 (configuration not stated) | 1.12 ± 0.18 | 0.973 ± 0.1 | 0.965 ± 0.076 | 0.933 ± 0.047 | 1.07 ± 0.11 | 1.17 ± 0.14 | 0.986 (active)
CCOC(=O)C1=C(Nc2ccccc2)SC(=Cc2ccc(O)c(OCC)c2)C1=O | 1.1 ± 0.093 | 1.03 ± 0.07 | 1.15 ± 0.18 | 1.1 ± 0.036 | 1.26 ± 0.12 | 1.12 ± 0.16 | 1.01 (active)
O=C(NC1CCN(c2ncnc3c2CCCC3)CC1)c1ccc(=O)[nH]c1 | 1.09 ± 0.13 | 1.09 ± 0.11 | 0.949 ± 0.057 | 0.957 ± 0.096 | 1.24 ± 0.11 | 1.07 ± 0.1 | 1.02 (active)
O=S(=O)(Cc1cccc(Cl)c1)N1C2CCC1CC(Oc1cccnc1)C2 (configuration not stated) | 1.07 ± 0.064 | 1.13 ± 0.1 | 1.08 ± 0.039 | 0.96 ± 0.064 | 1.12 ± 0.063 | 1.2 ± 0.12 | 1 (active)
O=C(C1COCC(=O)N1Cc1ccccc1)N1CCN(c2cccc(Cl)c2)CC1 (configuration not stated) | 1.01 ± 0.05 | 1.09 ± 0.089 | 1.08 ± 0.064 | 1.01 ± 0.051 | 1.24 ± 0.075 | 1.29 ± 0.11 | 1.01 (active)
CSCCC(NC(C)=O)C(=O)N1CCc2nc3ccc(Cl)cn3c(=O)c2C1 (configuration not stated) | 1.42 ± 0.35 | 0.918 ± 0.047 | 1.06 ± 0.12 | 1.01 ± 0.043 | 1.24 ± 0.17 | 1.29 ± 0.21 | 0.986 (active)
CC(C)c1nc(CN(C)C(=O)N[C@@H](CCN2CCOCC2)C(=O)N[C@H](CC[C@H](Cc2ccccc2)NC(=O)OCc2cncs2)Cc2ccccc2)cs1 | 1.29 ± 0.073 | 0.959 ± 0.076 | 1.14 ± 0.036 | 0.687 ± 0.032 | 0.842 ± 0.11 | 0.839 ± 0.18 | 1 (active)
O=C(c1cc2ccccc2o1)N1CC(N2C(=O)CCC2=O)C1 | 0.894 ± 0.054 | 0.957 ± 0.076 | 1.05 ± 0.066 | 1.03 ± 0.055 | 1.32 ± 0.26 | 1.44 ± 0.38 | 0.985 (active)
Clc1ccccc1C=NNc1nc(-c2ccccc2)cc(-c2ccccc2)n1 | 1.15 ± 0.11 | 1.1 ± 0.073 | 1.79 ± 0.07 | 1.2 ± 0.23 | 1.04 ± 0.065 | 1.65 ± 0.29 | 1 (active)
Cc1cc(OCC(=O)NC2CC(C)(C)NC(C)(C)C2)ccc1Br | 0.843 ± 0.1 | 1.03 ± 0.079 | 1.05 ± 0.043 | 0.952 ± 0.041 | 1.1 ± 0.079 | 1.55 ± 0.19 | 0.976 (active)
CN(C)CCOC1=Cc2ccccc2Sc2ccc(Cl)cc21 [Prestw-1368] | 0.965 ± 0.077 | 0.97 ± 0.094 | 1.11 ± 0.039 | 0.772 ± 0.031 | 0.895 ± 0.061 | 0.761 ± 0.099 | 0.994 (active)
Nc1c2c(nc3ccccc13)CCCC2 [Prestw-329] | 0.919 ± 0.075 | 0.967 ± 0.084 | 1.24 ± 0.11 | 1 ± 0.057 | 1.55 ± 0.12 | 1.66 ± 0.14 | 1 (active)
CC(=O)N[C@H]1[C@H]([C@H](O)[C@H](O)CO)OC(C(=O)O)=C[C@@H]1NC(=N)N | 1.12 ± 0.27 | 0.945 ± 0.12 | 1.02 ± 0.066 | 0.919 ± 0.04 | 1.3 ± 0.24 | 1.08 ± 0.12 | 1.01 (active)
COc1ccc(NC(=O)CN(c2ccc(F)cc2)S(C)(=O)=O)c(OC)c1 | 0.872 ± 0.073 | 0.896 ± 0.067 | 1.05 ± 0.099 | 0.921 ± 0.042 | 1.23 ± 0.089 | 1.35 ± 0.14 | 0.999 (active)
